# From PubChem BioAssay AID1508601 (ICCB-Longwood Screening Facility, Harvard Medical School, 2020)
# About 85 (1%) of roughly 5,700 compounds were called active. Rule as the data show it: active = p53-positive nuclei above about 36% (passing the limit was not always enough); inactive = the rest. Many of the other results were omitted from the sample, so actives are more common in it than they were.
# Columns and labels:
# [1] = nuclear p53 accumulation, HPV+ cells – imaging, p53-positive nuclei imaging, 24 h, 48 h (AID 1508601); settings: 24/48 h
# [2] = biological target: Cellular tumor antigen p53 (Homo sapiens) (UniProt P04637); assay: as above; settings: 24/48 h, stronger effect = higher value
# [3] = measured here: cell number at 24 h, concentration not given here
# [4] = measured here: cell number at 48 h, concentration not given here
# [5] = measured here: p53 positive nuclei at 24 h, concentration not given here
# [6] = measured here: cell number at 24 h, Library stock concentration: 80 uM
# [7] = measured here: cell number at 24 h, Library stock concentration: 400 uM
# [8] = measured here: cell number at 24 h, Library stock concentration: 2 mM
# [9] = measured here: cell number at 24 h, Library stock concentration: 3.33 mM
# [10] = measured here: cell number at 24 h, Library stock concentration: 10 mM
# [11] = measured here: cell number at 48 h, Library stock concentration: 80 uM
# [12] = measured here: cell number at 48 h, Library stock concentration: 400 uM
# [13] = measured here: cell number at 48 h, Library stock concentration: 2 mM
# [14] = measured here: cell number at 48 h, Library stock concentration: 3.33 mM
# [15] = measured here: cell number at 48 h, Library stock concentration: 10 mM
# [16] = Library stock concentration: 80 uM
# [17] = Library stock concentration: 400 uM
# [18] = Library stock concentration: 2 mM
# [19] = Library stock concentration: 3.33 mM
# [20] = Library stock concentration: 10 mM
# [21] = measured here: p53 positive nuclei at 24 h, Library stock concentration: 80 uM
# [22] = measured here: p53 positive nuclei at 24 h, Library stock concentration: 400 uM
# [23] = measured here: p53 positive nuclei at 24 h, Library stock concentration: 2 mM
# [24] = measured here: p53 positive nuclei at 24 h, Library stock concentration: 3.33 mM
# [25] = measured here: p53 positive nuclei at 24 h, Library stock concentration: 10 mM
# Chain of Cellular tumor antigen p53 (Homo sapiens) (P04637 whole entry, looked up): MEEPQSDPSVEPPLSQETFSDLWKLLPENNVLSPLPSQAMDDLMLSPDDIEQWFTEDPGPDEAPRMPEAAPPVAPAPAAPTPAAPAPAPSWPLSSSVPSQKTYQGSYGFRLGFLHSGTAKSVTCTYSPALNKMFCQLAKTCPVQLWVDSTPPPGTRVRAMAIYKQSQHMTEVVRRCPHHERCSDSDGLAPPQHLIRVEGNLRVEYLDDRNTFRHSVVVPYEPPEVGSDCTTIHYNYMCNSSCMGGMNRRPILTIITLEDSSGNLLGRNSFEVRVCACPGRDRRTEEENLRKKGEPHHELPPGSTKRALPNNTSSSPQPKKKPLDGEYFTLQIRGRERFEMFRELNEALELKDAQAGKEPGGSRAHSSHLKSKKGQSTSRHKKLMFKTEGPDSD
smiles,measurement,setting,value
CCCCC[C@@](C)(O)/C=C/[C@H]1[C@H](O)CC(=O)[C@@H]1C/C=C\CCCC(=O)O,"nuclei count, normalised",[1]; [3],101%
same,"nuclei count, normalised",[1]; [4],105%
same,"p53-positive nuclei, normalised",[2]; concentration not given here,-0.0639% (inactive)
same,"p53-positive nuclei, normalised",[2]; [5],0.0947%
CC(C)N(CCCNC(=O)Nc1ccc(C(C)(C)C)cc1)CC1OC(n2cc(Br)c3c(N)ncnc32)C(O)C1O (stereo not given),"nuclei count, normalised",[1]; [6],105%
same,"nuclei count, normalised",[1]; [7],101%
same,"nuclei count, normalised",[1]; [8],103%
same,"nuclei count, normalised",[1]; [9],115%
same,"nuclei count, normalised",[1]; [10],101%
same,"nuclei count, normalised",[1]; [11],98.8%
same,"nuclei count, normalised",[1]; [12],96.7%
same,"nuclei count, normalised",[1]; [13],94.7%
same,"nuclei count, normalised",[1]; [14],110%
same,"nuclei count, normalised",[1]; [15],99.9%
same,"p53-positive nuclei, normalised",[2]; [16],-0.0631% (inactive)
same,"p53-positive nuclei, normalised",[2]; [17],0.111% (inactive)
same,"p53-positive nuclei, normalised",[2]; [18],0.291% (inactive)
same,"p53-positive nuclei, normalised",[2]; [19],-0.109% (inactive)
same,"p53-positive nuclei, normalised",[2]; [20],0.13% (inactive)
same,"p53-positive nuclei, normalised",[2]; [21],-0.167%
same,"p53-positive nuclei, normalised",[2]; [22],0.0144%
same,"p53-positive nuclei, normalised",[2]; [23],-0.162%
same,"p53-positive nuclei, normalised",[2]; [24],-0.283%
same,"p53-positive nuclei, normalised",[2]; [25],-0.163%
CCCC1CC(C(=O)NC(C(C)O)[C@@H]2OC(SC)C(O)C(O)C2O)N(C)C1 (stereo not given in full),"nuclei count, normalised",[1]; [9],101%
same,"nuclei count, normalised",[1]; [14],102%
same,"p53-positive nuclei, normalised",[2]; [19],-0.245% (inactive)
same,"p53-positive nuclei, normalised",[2]; [24],-0.267%
N#CSc1cc(SC#N)c(N)nc1N,"nuclei count, normalised","[1]; measured here: cell number at 24 h, Library stock concentration: 500 nM",108%
same,"nuclei count, normalised","[1]; measured here: cell number at 24 h, Library stock concentration: 1.5 uM",116%
same,"nuclei count, normalised","[1]; measured here: cell number at 24 h, Library stock concentration: 4.6 uM",121%
same,"nuclei count, normalised","[1]; measured here: cell number at 24 h, Library stock concentration: 13.7 uM",119%
same,"nuclei count, normalised","[1]; measured here: cell number at 24 h, Library stock concentration: 41 uM",107%
same,"nuclei count, normalised","[1]; measured here: cell number at 24 h, Library stock concentration: 123 uM",114%
same,"nuclei count, normalised","[1]; measured here: cell number at 24 h, Library stock concentration: 370 uM",114%
same,"nuclei count, normalised","[1]; measured here: cell number at 24 h, Library stock concentration: 1.111 mM",107%
same,"nuclei count, normalised",[1]; [9],97.4%
same,"nuclei count, normalised","[1]; measured here: cell number at 24 h, Library stock concentration: 3.333 mM",84.8%
same,"nuclei count, normalised",[1]; [10],45.2%
same,"nuclei count, normalised","[1]; measured here: cell number at 48 h, Library stock concentration: 500 nM",108%
same,"nuclei count, normalised","[1]; measured here: cell number at 48 h, Library stock concentration: 1.5 uM",111%
same,"nuclei count, normalised","[1]; measured here: cell number at 48 h, Library stock concentration: 4.6 uM",118%
same,"nuclei count, normalised","[1]; measured here: cell number at 48 h, Library stock concentration: 13.7 uM",113%
same,"nuclei count, normalised","[1]; measured here: cell number at 48 h, Library stock concentration: 41 uM",108%
same,"nuclei count, normalised","[1]; measured here: cell number at 48 h, Library stock concentration: 123 uM",113%
same,"nuclei count, normalised","[1]; measured here: cell number at 48 h, Library stock concentration: 370 uM",74.3%
same,"nuclei count, normalised","[1]; measured here: cell number at 48 h, Library stock concentration: 1.111 mM",74.4%
same,"nuclei count, normalised",[1]; [14],103%
same,"nuclei count, normalised","[1]; measured here: cell number at 48 h, Library stock concentration: 3.333 mM",62.1%
same,"nuclei count, normalised",[1]; [15],21.8%
same,"p53-positive nuclei, normalised",[2]; Library stock concentration: 500 nM,0.137% (inactive)
same,"p53-positive nuclei, normalised",[2]; Library stock concentration: 1.5 uM,-0.0213% (inactive)
same,"p53-positive nuclei, normalised",[2]; Library stock concentration: 4.6 uM,-0.102% (inactive)
same,"p53-positive nuclei, normalised",[2]; Library stock concentration: 13.7 uM,0.047% (inactive)
same,"p53-positive nuclei, normalised",[2]; Library stock concentration: 41 uM,0.227% (inactive)
same,"p53-positive nuclei, normalised",[2]; Library stock concentration: 123 uM,-0.098% (inactive)
same,"p53-positive nuclei, normalised",[2]; Library stock concentration: 370 uM,0.164% (inactive)
same,"p53-positive nuclei, normalised",[2]; Library stock concentration: 1.111 mM,0.121% (inactive)
same,"p53-positive nuclei, normalised",[2]; [19],0.00985% (inactive)
same,"p53-positive nuclei, normalised",[2]; Library stock concentration: 3.333 mM,0.39% (inactive)
same,"p53-positive nuclei, normalised",[2]; [20],46.6% (active)
same,"p53-positive nuclei, normalised","[2]; measured here: p53 positive nuclei at 24 h, Library stock concentration: 500 nM",0.00877%
same,"p53-positive nuclei, normalised","[2]; measured here: p53 positive nuclei at 24 h, Library stock concentration: 1.5 uM",-0.00152%
same,"p53-positive nuclei, normalised","[2]; measured here: p53 positive nuclei at 24 h, Library stock concentration: 4.6 uM",0.0386%
same,"p53-positive nuclei, normalised","[2]; measured here: p53 positive nuclei at 24 h, Library stock concentration: 13.7 uM",-0.00721%
same,"p53-positive nuclei, normalised","[2]; measured here: p53 positive nuclei at 24 h, Library stock concentration: 41 uM",0.497%
same,"p53-positive nuclei, normalised","[2]; measured here: p53 positive nuclei at 24 h, Library stock concentration: 123 uM",0.0549%
same,"p53-positive nuclei, normalised","[2]; measured here: p53 positive nuclei at 24 h, Library stock concentration: 370 uM",-0.0579%
same,"p53-positive nuclei, normalised","[2]; measured here: p53 positive nuclei at 24 h, Library stock concentration: 1.111 mM",0.00745%
same,"p53-positive nuclei, normalised",[2]; [24],-0.237%
same,"p53-positive nuclei, normalised","[2]; measured here: p53 positive nuclei at 24 h, Library stock concentration: 3.333 mM",0.112%
same,"p53-positive nuclei, normalised",[2]; [25],76.7%
CC/C=C\C/C=C\C/C=C\C/C=C\C/C=C\CCCCCC(=O)O,"nuclei count, normalised",[1]; [3],100%
same,"nuclei count, normalised",[1]; [4],102%
same,"p53-positive nuclei, normalised",[2]; concentration not given here,0.209% (inactive)
same,"p53-positive nuclei, normalised",[2]; [5],-0.0279%
CC(Oc1ccc2c(c1)OCO2)C(=O)N(Cc1nccn1C)C(C)C (stereo not given),"nuclei count, normalised",[1]; [3],101%
same,"nuclei count, normalised",[1]; [4],109%
same,"p53-positive nuclei, normalised",[2]; concentration not given here,-0.128% (inactive)
same,"p53-positive nuclei, normalised",[2]; [5],0.148%
CCCCc1ccc(N=CNO)c(C)c1,"nuclei count, normalised",[1]; [6],102%
same,"nuclei count, normalised",[1]; [7],87.8%
same,"nuclei count, normalised",[1]; [8],104%
same,"nuclei count, normalised",[1]; [10],97.5%
same,"nuclei count, normalised",[1]; [3],112%
same,"nuclei count, normalised",[1]; [11],102%
same,"nuclei count, normalised",[1]; [12],96.8%
same,"nuclei count, normalised",[1]; [13],107%
same,"nuclei count, normalised",[1]; [15],103%
same,"nuclei count, normalised",[1]; [4],114%
same,"p53-positive nuclei, normalised",[2]; [16],-0.0421% (inactive)
same,"p53-positive nuclei, normalised",[2]; [17],-0.0681% (inactive)
same,"p53-positive nuclei, normalised",[2]; [18],-0.128% (inactive)
same,"p53-positive nuclei, normalised",[2]; [20],-0.158% (inactive)
same,"p53-positive nuclei, normalised",[2]; concentration not given here,-0.0134% (inactive)
same,"p53-positive nuclei, normalised",[2]; [21],-0.116%
same,"p53-positive nuclei, normalised",[2]; [22],0.0745%
same,"p53-positive nuclei, normalised",[2]; [23],0.0465%
same,"p53-positive nuclei, normalised",[2]; [25],0.123%
same,"p53-positive nuclei, normalised",[2]; [5],-0.0878%
